Reference: PubChem BioAssay AID1159580 (chemical genetic matrix, 2015)
Screen size: about 5,500 compounds; about 2,000 (36%) were called active. Inconclusive results (about 18%) are left out. Cut-off read from the data, not from the text of the source: active = normalized growth mostly below about 0.91 (no sharp cut-off); inconclusive = no clear call, values can overlap the other calls; inactive = mostly above about 0.92. The list shows a part of the results.

Assay: chemical genetic growth profiling, strain panel (AID 1159580);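 note: tested at 20 µM; growth read once vehicle control cultures reached saturation at 30 °C; 1 = growth at the plate median or of vehicle wells; lower values mean less growth of the strain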
Details: S. cerevisiae deletion strains, growth OD

Measured: normalized growth

CN(C)c1ccc(/C=C/c2ccc3ccccc3[n+]2C)cc1
active: locus YHR030C, strain SLT2, hits give low values 0.532 | locus YHR079C, strain IRE1, hits give low values 0.49 | locus YLR113W, strain HOG1, hits give low values 0.677 | locus YNL020C, strain ARK1, hits give low values 0.61 | locus YNL307C, strain MCK1 (second series), hits give low values 0.589 | locus YOR231W, strain MKK1, hits give low values 0.548 | locus YPL256C, strain CLN2, hits give low values 0.626
inactive: locus YAR019C, strain CDC15, hits give low values 0.966 | locus YBL105C, strain PKC1, hits give low values 0.961 | locus YBR135W, strain CKS1, hits give low values 0.974 | locus YBR136W, strain MEC1, hits give low values 0.956 | locus YBR160W, strain CDC28, hits give low values 0.959 | locus YDL017W, strain CDC7, hits give low values 0.969 | locus YDL028C, strain MPS1, hits give low values 0.976 | locus YDL101C, strain DUN1, hits give low values 0.988 | locus YDL108W, strain KIN28, hits give low values 0.965 | locus YDL132W, strain cdc53, hits give low values 0.975 | locus YDL214C, strain PRR2, hits give low values 0.817 | locus YDR052C, strain DBF4, hits give low values 0.954 | locus YDR054C, strain cdc34, hits give low values 0.965 | locus YDR226W, strain ADK1, hits give low values 0.961 | locus YDR477W, strain SNF1, hits give low values 0.83 | locus YER123W, strain YCK3, hits give low values 0.799 | locus YER133W, strain GLC7, hits give low values 0.801 | locus YFL009W, strain cdc4, hits give low values 0.976 | locus YFL029C, strain CAK1, hits give low values 0.978 | locus YFR003C, strain YPI1, hits give low values 0.959 | locus YFR019W, strain FAB1, hits give low values 0.87 | locus YFR028C, strain CDC14, hits give low values 0.967 | locus YGR040W, strain KSS1, hits give low values 0.798 | locus YGR052W, strain FMP48, hits give low values 0.745 | locus YGR092W, strain DBF2, hits give low values 0.775 | locus YHR082C, strain KSP1, hits give low values 0.806 | locus YHR205W, strain SCH9, hits give low values 0.64 | locus YIL147C, strain SLN1, hits give low values 0.959 | locus YJL095W, strain BCK1, hits give low values 0.666 | locus YJL128C, strain PBS2, hits give low values 0.943 | locus YJL157C, strain FAR1, hits give low values 0.733 | locus YJR016C, strain ILV3, hits give low values 0.983 | locus YJR066W, strain TOR1 (second series), hits give low values 0.928 | locus YJR066W, strain TOR1, hits give low values 0.607 | locus YKL048C, strain ELM1, hits give low values 0.899 | locus YKL067W, strain YNK1, hits give low values 0.798 | locus YKL101W, strain HSL1, hits give low values 0.815 | locus YKL193C, strain SDS22, hits give low values 0.982 | locus YKL203C, strain TOR2, hits give low values 0.823 | locus YLR133W, strain CKI1, hits give low values 0.816 | locus YLR403W, strain SFP1, hits give low values 0.672 | locus YML070W, strain DAK1, hits give low values 0.811 | locus YMR001C, strain CDC5, hits give low values 0.978 | locus YMR205C, strain PFK2 (second series), hits give low values 0.887 | locus YMR277W, strain FCP1, hits give low values 0.976 | locus YNL006W, strain LST8, hits give low values 0.979 | locus YNL161W, strain CBK1, hits give low values 0.977 | locus YNL183C, strain NPR1, hits give low values 0.782 | locus YNL207W, strain RIO2, hits give low values 0.962 | locus YNL222W, strain SSU72, hits give low values 0.968 | locus YOL078W, strain AVO1, hits give low values 0.984 | locus YOL136C, strain PFK27, hits give low values 0.786 | locus YOR061W, strain CKA2, hits give low values 0.69 | locus YOR119C, strain RIO1, hits give low values 0.833 | locus YOR329C, strain SCD5, hits give low values 0.965 | locus YPL031C, strain PHO85, hits give low values 0.807 | locus YPL153C, strain RAD53, hits give low values 0.833 | locus YPL204W, strain HRR25, hits give low values 0.726 | locus YPL209C, strain IPL1, hits give low values 0.966 | locus YPR025C, strain CCL1, hits give low values 0.969 | locus YPR106W, strain ISR1, hits give low values 0.977 | locus YPR111W, strain DBF20, hits give low values 0.96 | strain NNK1, hits give low values 0.97 | strain TSCII, hits give low values 0.966
